From PubChem BioAssay (NCI)
About 83,000 compounds went through this panel and 20% of them were active in at least one assay; those are over-represented in the sample as a whole.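 Cell lines were cultured in 96-well plates, exposed to a single compound concentration, and assessed for percent growth 48 hours later.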 A number with no mark means an inactive call. Rule for the calls: active = growth percent below 10; inactive = the rest.

test system: UACC-257 melanoma; assay: NCI-60 one-dose screen, 48 h (100 = growth as untreated, 0 = no growth, -100 = all killed); details: 10 µM unless noted

Compared with `COc1cc(-c2nc(/C=C3/C(=O)Nc4ccccc43)c3ccccn23)cc(OC)c1OC`, `COc1ccc(Cn2cc3c(c2-c2ccccc2)CCc2cnoc2-3)cc1OC` is lower in growth: 70.8% for the first, 61.9% for the second.

First: COc1ccc(Cn2cc3c(c2)-c2oncc2CC3)cc1OC
Second: COc1ccccc1Cn1cc2c(c1)-c1oncc1CC2
The growth of the first is lower: 59.2% for the first, 66.7% for the second.

Going from `Cc1cc(CSc2ccc(Cl)cc2)ccc1N` to `Cc1nnc(-c2cc3c(ccc4ccccc43)oc2=O)c2cn(-c3ccc(Cl)cc3)nc12`, the growth rises from 108% to 109%.

First: O=C(/C=C1\C(=O)N(Cc2ccccc2)c2ccccc21)c1ccc(OCCN2CCCCC2)cc1
Second: O=C(/C=C/c1c[nH]c2ccccc12)c1cc2ccccc2o1
The growth of the first is lower: 76.8% for the first, 98.4% for the second.

Compared with `CCCCN(CCCC)CC(O)CN(CC)CC` (configuration not stated), `C=CCN(C)C` is higher in growth: 105% for the first, 106% for the second.

First: COc1ccc(/C=C2\CCCC3=C2N=C2SC=NN2C3c2ccc(OC)c(OC)c2)cc1OC (configuration not stated)
Second: COc1ccc(/C=C2\SC(=O)N(Cc3cc(=O)oc4ccc(OC)cc34)C2=O)cc1
The growth of the first is lower: 54.6% for the first, 100% for the second.

First: CC1(c2ccc(Br)cc2)NC(=O)NC1=O (configuration not stated)
Second: O=C1C(Cl)=C(SC2=NCCN2)C(=O)c2ccccc21
The growth of the first is higher: 98.4% for the first, 36.9% for the second.

Going from `COc1ccc(Cn2cc3c(c2-c2ccc(OC)cc2)CCc2cnoc2-3)cc1` to `CC1(C)Oc2cc3oc(=O)ccc3cc2C[C@@H]1OCCOS(=O)(=O)c1ccc(C#N)cc1`, the growth rises from 65.2% to 84.2%.

Compared with `O=S(=O)(O)c1ccc2c(c1)Sc1cc(S(=O)(=O)O)ccc1O2`, `O=S(=O)(Cc1cccc2c(CS(=O)(=O)c3ccc(Cl)cc3)cccc12)c1ccc(Cl)cc1` is lower in growth: 108% for the first, 107% for the second.

Compared with `NNC(=S)N1N=C(c2cc3ccccc3o2)CC1c1c[nH]c2ccccc12` (configuration not stated), `O=C1c2ccccc2CCc2ccccc21` is higher in growth: 64.2% for the first, 103% for the second.

Compared with `O=C(O)c1occ(Cl)c1Cl`, `COC(=O)Nc1nc2ccc(C(=O)c3ccccc3N(C)C3COC3)cc2[nH]1` is lower in growth: 108% for the first, 37.9% for the second.

Compared with `Cc1c(C(N)=O)sc2c1c(=O)n(Cc1ccccc1)c1nnc(S(C)(=O)=O)n21`, `COC(=O)/C=C/c1cc(O)c2oc(-c3ccc(O)c(O)c3)c(C(=O)OC)c2c1` is lower in growth: 80.8% for the first, 60.4% for the second.

Compared with `CC1=C[C@@H]2c3c(c(O)c(O)c4oc5cc(O)cc(O)c5c(=O)c34)[C@@H](c3cc(O)c(O)c4oc5cc(O)cc(O)c5c(=O)c34)[C@@H]2C(C)(C)C1`, `C=C(C)[C@@H]1CC[C@]2(COC(=O)c3ccccc3C(=O)O)CC[C@]3(C)[C@H](CC[C@@H]4[C@@]5(C)CCCNC(C)(C)[C@@H]5CC[C@]43C)[C@@H]12` is higher in growth: 27% for the first, 81.7% for the second.

`CC([C@H]1CC=C2C3CCC4=C[C@@H](N(C)C)CC[C@]4(C)C3CC[C@@]21C)N(C)C` (some centres not stated) showed a growth of 17.9%.
